# PKA inh: PKA (human) kinase inhibition; PKA Kemptide phosphorylation, Kinase-Glo ATP luminescence; 0.1% of 65,000 active; inhibition, % at 6 µM; P17612;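 active means inhibition above the screen-wide mean inhibition plus 3 SD, cut at about 21% in these data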
# ROCK2 inh: blocks human Rho kinase 2 activity; AID 604; 0.35% of 60,000 active; inhibition, % at 6 µM; purified ROCK2, Kinase-Glo ATP depletion luminescence;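 active means inhibition above the screen-wide mean inhibition plus 3 SD, cut at about 18% in these data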;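 further: plate controls were DMSO wells for no effect and Y-27632 control wells after no-enzyme background subtraction for full effect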
# D1 allo mod: D1 dopamine receptor (human) allosteric modulation; P21728; HEK293 D1, CRE-luciferase, dopamine EC30 potentiation; actives deviate in either direction; B-score at 10 µM; 5.9% of 58,000 active;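 active means luminescence count or its row- and column-corrected plate score outside the 99.7% band of the plate's sample wells, on either side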
# Target sequence (P21728 whole entry, looked up): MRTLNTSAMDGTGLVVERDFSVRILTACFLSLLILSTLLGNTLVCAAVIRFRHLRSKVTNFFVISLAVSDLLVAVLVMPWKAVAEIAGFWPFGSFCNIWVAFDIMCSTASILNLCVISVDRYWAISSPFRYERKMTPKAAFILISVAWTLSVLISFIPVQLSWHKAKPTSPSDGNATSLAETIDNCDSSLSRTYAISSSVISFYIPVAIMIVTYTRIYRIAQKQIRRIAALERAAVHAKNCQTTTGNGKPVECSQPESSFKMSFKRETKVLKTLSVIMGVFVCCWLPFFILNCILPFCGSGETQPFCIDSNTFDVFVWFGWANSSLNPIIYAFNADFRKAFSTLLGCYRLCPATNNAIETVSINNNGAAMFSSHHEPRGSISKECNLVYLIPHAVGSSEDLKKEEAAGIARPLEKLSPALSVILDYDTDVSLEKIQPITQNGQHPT
# hDAT+cocaine: modulates human dopamine transporter uptake under cocaine. LLC-PK1 hDAT cells, [14C]-dopamine uptake with cocaine IC80; actives deviate in either direction. B-score at 10 µM. 1.3% of 110,000 active;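 active means Z score or B-score, a plate-position-corrected score, falls beyond the plate's 99.7% confidence bounds, in either direction; inactive means both scores lie inside the 99.7% bounds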;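 further: scored against the spread of the other compound wells on the same plate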
# D1 mod confirm: D1 receptor (human) allosteric modulation, confirmed | 88% of 2,200 active | shares compounds with D1 allo mod | luminescence at 10 µM | HEK293 D1 CRE-luciferase, dopamine EC30 potentiation; active compounds read high;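 active means luminescence in either of two replicates above the same-plate mean plus 3 SD of the low-dose dopamine control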
# D1 ag no DA: secondary test of D1 modulators: activity without dopamine | shares compounds with D1 allo mod | HEK293 D1 CRE-luciferase, luminescence, no dopamine; active compounds read high | luminescence at 10 µM | 0.8% of 1,900 active | AID 646; in the data active means luminescence above about 3900
# Isoprot counter: isoproterenol response counter-screen activity for D1 modulators; shares compounds with D1 allo mod; HEK293 D1 CRE-luciferase, isoproterenol EC30 counter-screen; calls only at 10 µM; 63% of 2,200 active; AID 647;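 active means luminescence in either replicate above plate mean of wells with a partly effective reference agonist dose plus 3 SD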;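 further: isoproterenol raises cAMP through native beta-adrenoceptor Gs so signal bypasses D1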
# * = called active by the depositor; i = inactive; nt = no result shown; + = active, no number. The full list was thinned out, with hits kept by preference.
SMILES,PKA inh,ROCK2 inh,D1 allo mod,hDAT+cocaine,D1 mod confirm,D1 ag no DA,Isoprot counter
CC(C)OCCCNC(=O)c1c(N)n(CC2CCCO2)c2nc3ccccc3nc12 (stereo unspecified),-7,-11,-0.75,-0.16,nt,nt,nt
CCN(CC)Cc1c[nH]c2ccccc12,6,7,-8.4*,-0.18,nt,nt,nt
CCCC1(CCC)C(=O)NC(=NCc2ccccc2)NC1=O,15,10,-0.32,-7.4*,nt,nt,nt
OC(c1ccccc1)(c1ccccc1)C1CCNCC1,nt,nt,nt,-6.1*,nt,nt,nt
COc1cc([C@@H]2c3cc4c(cc3[C@@H](OC)[C@H]3COC(=O)[C@H]23)OCO4)cc(OC)c1O,nt,nt,nt,-0.39,nt,nt,nt
Cc1ccsc1-c1nc(CSCC(=O)N2CCC3(CC2)OCCO3)c(C)o1,nt,nt,nt,0.31,nt,nt,nt
CN1CC=C(c2c[nH]c3ccccc23)CC1,-3,-8,-3.7*,-1.3,nt,nt,nt
Cc1nc2cc(F)ccc2n1C1CCN(Cc2nnnn2CCc2ccccc2)CC1,11,4,1.2,1,nt,nt,nt
S=C1NCCN1,nt,nt,nt,0.046,nt,nt,nt
CC(=O)c1c(O)n(C)c(=S)n(-c2ccccc2)c1=O,4,7,3.1*,-0.21,10036*,1820,i
O=C(N[C@H]1CP(=O)(Oc2ccccc2)O[C@H](COCc2ccccc2)[C@H]1O)C(Cl)(Cl)Cl (stereo partly specified),nt,nt,nt,0.64,nt,nt,nt
CC(=NC(C)c1ccccc1)c1c(O)[nH]c(=O)[nH]c1=O (stereo unspecified),nt,nt,nt,-0.16,nt,nt,nt
CC(C)[C@H]1C(=O)N2CCC[C@H]2[C@]2(O)O[C@](NC(=O)[C@@H]3C=C4c5cccc6[nH]cc(c56)C[C@H]4N(C)C3)(C(C)C)C(=O)N12,4,36*,37*,0.56,25260*,20144*,+
CC(C)[C@@]1(NC(=O)[C@@H]2C[C@@H]3c4cccc5[nH]cc(c45)C[C@H]3N(C)C2)O[C@@]2(O)[C@@H]3CCCN3C(=O)[C@H](Cc3ccccc3)N2C1=O,-2,-2,36*,3.6*,27264*,22332*,+
NCCc1c[nH]c2ccccc12,nt,nt,nt,0.037,nt,nt,nt
COc1ccc2[nH]cc(C3=CCNCC3)c2c1,nt,nt,nt,-0.22,nt,nt,nt
Cc1nc2cc(C(F)(F)F)ccc2n1C1CCN(Cc2nnnn2CCc2ccccc2)CC1,nt,nt,nt,3.5*,nt,nt,nt
CC(=O)c1cccc(NC2=NCC(C)S2)c1 (stereo unspecified),3,-6,5.6*,0.0051,8688*,1744,+
COC(=O)C1=C(c2ccc(S(C)(=O)=O)cc2)C[C@@H]2CC[C@H]1N2C(=O)N1CCC(O)CC1,nt,nt,nt,-0.36,nt,nt,nt
CN1C(=O)c2ccccc2Sc2ccc(C(=O)N3CCC4(CC3)OCCO4)cc21,6,nt,9.6*,nt,5288,nt,i
CSC(=Nc1ccccc1)c1c(O)n(C)c(=O)n(C)c1=O,9,6,-0.52,0.3,nt,nt,nt
CCCCn1c(O)c(C(C)=NC(C)c2ccccc2)c(=O)[nH]c1=O (stereo unspecified),0,2,9.7*,0.021,17520*,1544,+
CCN1C[C@]2(CO)CC[C@H](OC)[C@@]34C5C[C@H]6[C@H](OC)C5[C@](O)(C[C@H]6OC)[C@@H](C(OC)C23)[C@@H]14 (stereo partly specified),nt,nt,nt,-0.11,nt,nt,nt
CCOC(=O)c1c(C)n(Cc2ccccc2)c2ccc(OCC(O)Cn3nc(C)nc3C)cc12 (stereo unspecified),3,-5,4.5*,nt,17284*,1904,+
O=C1CN=C(c2ccc(Br)cc2)c2oc3ccccc3c2N1,nt,nt,nt,-0.17,nt,nt,nt
SMILES,PKA inh,ROCK2 inh,D1 allo mod,hDAT+cocaine,D1 mod confirm,D1 ag no DA,Isoprot counter
COC(=O)C1=C(c2cccc(OC)c2OC)C[C@@H]2CC[C@H]1N2C(=O)NCc1ccco1,nt,nt,nt,0.96,nt,nt,nt
CCOC(=O)c1c(NC(=O)C(c2ccccc2)c2ccccc2)sc2c1C1CCN2CC1,nt,nt,nt,0.89,nt,nt,nt
COCCCn1c(N)c(C(=O)NCCC(C)C)c2nc3ccccc3nc21,-2,3,0.97,3*,nt,nt,nt
O=C(CCN1C(=O)COc2ccccc21)N1CCC2(CC1)OCCO2,9,6,3.8*,0.31,5480,nt,i
COc1ccccc1N1CCN(Cc2cccc(OC)c2O)CC1,4,-1,-4.2*,-0.096,nt,nt,nt
CCCCCn1c(N)c(C(=O)NCCN2CCOCC2)c2nc3ccccc3nc21,1,1,nt,0.96,nt,nt,nt
Fc1ccc(NC2=NCCS2)cc1Cl,3,2,4.1*,0.62,11272*,1372,i
O=C(Nc1ccc(Cl)cc1C(=O)c1ccccc1Cl)c1ccco1,nt,nt,nt,0.0061,nt,nt,nt
